Inconclusive results are not listed. Activity calls are given as the source filed them. How the source made its calls: active means hit-call score of the fitted dose curve at least 0.9, where 1 is the maximum; inconclusive means response in the unintended direction; inactive means score below 0.9.

The source of these data is PubChem BioAssay (EPA / NIEHS).

Chain of Peroxisome proliferator-activated receptor gamma (Homo sapiens) (P37231 whole entry, looked up): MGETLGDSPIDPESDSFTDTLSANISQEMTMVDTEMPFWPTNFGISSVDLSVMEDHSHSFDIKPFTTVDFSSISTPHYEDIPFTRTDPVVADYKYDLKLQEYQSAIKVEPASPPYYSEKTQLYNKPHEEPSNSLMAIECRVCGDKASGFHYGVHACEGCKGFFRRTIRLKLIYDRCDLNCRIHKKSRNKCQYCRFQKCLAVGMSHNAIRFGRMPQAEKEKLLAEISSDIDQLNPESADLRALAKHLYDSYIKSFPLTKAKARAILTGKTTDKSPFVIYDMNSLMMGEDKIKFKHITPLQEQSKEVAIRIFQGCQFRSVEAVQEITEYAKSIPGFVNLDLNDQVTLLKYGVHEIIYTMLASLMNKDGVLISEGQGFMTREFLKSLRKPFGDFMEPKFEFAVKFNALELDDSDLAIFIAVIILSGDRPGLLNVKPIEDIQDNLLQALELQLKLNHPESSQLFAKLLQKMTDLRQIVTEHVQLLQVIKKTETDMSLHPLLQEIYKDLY
Chain of Nuclear receptor subfamily 1 group I member 2 (Homo sapiens) (O75469 whole entry, looked up): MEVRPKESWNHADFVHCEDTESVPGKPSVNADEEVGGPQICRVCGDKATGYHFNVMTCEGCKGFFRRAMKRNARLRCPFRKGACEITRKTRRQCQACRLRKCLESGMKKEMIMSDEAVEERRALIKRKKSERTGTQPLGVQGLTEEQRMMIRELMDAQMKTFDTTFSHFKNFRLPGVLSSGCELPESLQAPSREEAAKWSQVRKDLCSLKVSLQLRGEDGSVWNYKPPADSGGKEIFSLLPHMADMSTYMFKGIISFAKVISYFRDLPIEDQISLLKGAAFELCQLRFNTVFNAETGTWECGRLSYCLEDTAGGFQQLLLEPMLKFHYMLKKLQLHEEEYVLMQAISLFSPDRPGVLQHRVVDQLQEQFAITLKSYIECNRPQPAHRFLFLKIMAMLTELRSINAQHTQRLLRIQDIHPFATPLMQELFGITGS
Chain of Glucocorticoid receptor (Homo sapiens) (P04150 whole entry, looked up): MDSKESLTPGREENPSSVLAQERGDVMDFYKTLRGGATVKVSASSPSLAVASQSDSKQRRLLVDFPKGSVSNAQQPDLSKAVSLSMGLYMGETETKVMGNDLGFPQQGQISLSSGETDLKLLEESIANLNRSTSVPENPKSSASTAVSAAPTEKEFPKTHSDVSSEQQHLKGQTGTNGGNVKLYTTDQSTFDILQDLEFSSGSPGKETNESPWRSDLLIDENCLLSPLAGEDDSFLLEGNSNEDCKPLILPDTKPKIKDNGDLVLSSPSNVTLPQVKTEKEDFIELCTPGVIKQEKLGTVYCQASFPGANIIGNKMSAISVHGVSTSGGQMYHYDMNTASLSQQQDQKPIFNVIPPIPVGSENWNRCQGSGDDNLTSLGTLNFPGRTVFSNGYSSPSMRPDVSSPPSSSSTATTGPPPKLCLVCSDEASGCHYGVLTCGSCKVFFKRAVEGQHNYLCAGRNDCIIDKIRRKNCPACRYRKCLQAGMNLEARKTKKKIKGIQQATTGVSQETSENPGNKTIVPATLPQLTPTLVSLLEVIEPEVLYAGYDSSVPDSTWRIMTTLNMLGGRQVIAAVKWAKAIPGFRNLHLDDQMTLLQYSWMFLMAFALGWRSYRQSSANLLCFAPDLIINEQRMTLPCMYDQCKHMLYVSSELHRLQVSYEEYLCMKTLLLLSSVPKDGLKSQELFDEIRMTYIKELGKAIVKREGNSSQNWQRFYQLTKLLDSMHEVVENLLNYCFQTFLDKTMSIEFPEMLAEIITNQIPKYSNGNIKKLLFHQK
Chain of human Peroxisome Proliferator-activated Receptor alpha (PPARa), PPARA (gene 5465) (Q07869 whole entry, looked up): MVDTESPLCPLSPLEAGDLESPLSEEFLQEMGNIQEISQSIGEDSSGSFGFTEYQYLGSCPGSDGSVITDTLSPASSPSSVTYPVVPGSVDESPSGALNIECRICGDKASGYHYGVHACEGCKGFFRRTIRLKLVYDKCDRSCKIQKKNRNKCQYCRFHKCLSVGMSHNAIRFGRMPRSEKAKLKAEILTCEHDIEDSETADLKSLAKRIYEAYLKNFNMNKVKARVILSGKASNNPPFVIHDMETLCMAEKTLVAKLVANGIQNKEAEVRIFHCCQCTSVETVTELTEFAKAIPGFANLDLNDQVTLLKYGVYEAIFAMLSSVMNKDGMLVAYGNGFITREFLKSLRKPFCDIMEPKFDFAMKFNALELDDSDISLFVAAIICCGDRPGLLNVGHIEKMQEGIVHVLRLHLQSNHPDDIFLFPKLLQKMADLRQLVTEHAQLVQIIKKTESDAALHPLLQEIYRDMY

In one assay the target is human Peroxisome Proliferator-activated Receptor alpha (PPARa), PPARA (gene 5465) (UniProt Q07869). The experiment in a line: NVS_NR_hPPARa: NovaScreen (NVS) Nuclear Receptor Binding Assay for human Peroxisome Proliferator-activated Receptor alpha (PPARa) (AID 2283359).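 Further: activity means loss of TR-FRET signal versus DMSO baseline.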 The method in brief:
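Chemicals were first screened in duplicate at 25 uM, and active ones were retested across concentration series. Binding was monitored by TR-FRET one hour after dosing, with decreased signal against DMSO counted as activity.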
In the case of `CC(Cc1ccc(O)c(O)c1)C(C)Cc1ccc(O)c(O)c1` (stereo not given), the AC50 is 4.6 µM (active). Regarding `CCCCC(CC)COP(=O)(O)OCC(CC)CCCC` (stereo not given), the call was inactive. Consider `CNC(=S)NC`, for which the call was inactive.

For a further assay, the target named is PGR (gene 5241) (UniProt P06401). Description: NVS_NR_hPR: NovaScreen (NVS) Nuclear Receptor Binding Assay for human Progestron Receptor (PR) (AID 2283360).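 Further: active means loss of bound radioligand signal versus DMSO baseline.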 The method in brief: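 Radioligand competition binding on receptor extracted from T47D cells, read by scintillation counting 18 h after dosing. Loss of signal versus DMSO; primary screen in duplicate at 25 uM, actives followed in concentration series.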
Chain of PGR (gene 5241) (P06401 whole entry, looked up): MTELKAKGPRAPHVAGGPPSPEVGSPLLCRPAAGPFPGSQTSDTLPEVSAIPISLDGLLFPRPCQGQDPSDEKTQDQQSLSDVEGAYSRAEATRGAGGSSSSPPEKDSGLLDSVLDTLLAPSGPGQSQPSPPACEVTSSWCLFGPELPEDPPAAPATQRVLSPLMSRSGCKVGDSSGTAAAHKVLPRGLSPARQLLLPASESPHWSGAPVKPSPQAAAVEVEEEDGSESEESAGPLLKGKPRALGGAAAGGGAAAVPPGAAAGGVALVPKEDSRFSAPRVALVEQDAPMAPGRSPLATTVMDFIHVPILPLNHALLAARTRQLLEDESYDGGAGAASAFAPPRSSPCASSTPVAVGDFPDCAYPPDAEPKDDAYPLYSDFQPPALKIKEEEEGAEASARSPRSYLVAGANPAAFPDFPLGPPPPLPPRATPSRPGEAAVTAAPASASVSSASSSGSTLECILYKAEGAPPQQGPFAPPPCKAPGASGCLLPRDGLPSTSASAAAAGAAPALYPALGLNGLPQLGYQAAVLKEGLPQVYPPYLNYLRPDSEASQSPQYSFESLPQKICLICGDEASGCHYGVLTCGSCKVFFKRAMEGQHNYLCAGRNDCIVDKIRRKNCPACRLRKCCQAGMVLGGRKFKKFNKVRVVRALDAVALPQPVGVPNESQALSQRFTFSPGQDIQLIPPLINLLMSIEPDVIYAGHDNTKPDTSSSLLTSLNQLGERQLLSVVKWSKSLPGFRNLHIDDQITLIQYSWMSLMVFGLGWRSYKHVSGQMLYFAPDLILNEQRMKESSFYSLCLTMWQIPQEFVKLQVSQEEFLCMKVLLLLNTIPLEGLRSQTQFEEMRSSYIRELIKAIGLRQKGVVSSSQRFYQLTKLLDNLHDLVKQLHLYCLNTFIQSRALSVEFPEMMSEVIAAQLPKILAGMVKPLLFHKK
For `C#C[C@]1(O)CC[C@H]2[C@@H]3CCc4cc(OC)ccc4[C@H]3CC[C@@]21C`, the outcome was inactive. Still for that read-out and setting: to `Nc1ccc(Oc2cccc(Oc3ccc(N)cc3)c2)cc1` belongs “inactive”. For the molecule `CCCCNc1ccccc1`, the outcome was inactive.

In the next assay the target is Glucocorticoid receptor (Homo sapiens) (UniProt P04150). The experiment in a line: NVS_NR_hGR: NovaScreen (NVS) Nuclear Receptor Binding Assay for human Glucocorticoid Receptor (GR) (AID 2283363).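 On AC50: activity is loss of specific radioligand binding signal relative to DMSO.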 Summed up:
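Competitive displacement of a labelled ligand was measured on cell-free receptor preparations after 16 h exposure. Initial testing used 25 uM in duplicate with plate controls; confirmed actives went into concentration series.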
For `CC(Cc1ccc(O)c(O)c1)C(C)Cc1ccc(O)c(O)c1` (stereo not given), the AC50 is 1.79 µM (active). With `C#C[C@]1(O)CC[C@H]2[C@@H]3CCc4cc(OC)ccc4[C@H]3CC[C@@]21C`, the molecule was classed as inactive. In the case of `Cc1cc(C)cc(O)c1`, the molecule was classed as inactive. Take `CCN(Cc1cccc(S(=O)(=O)O)c1)c1ccc(C(=C2C=CC(=[N+](CC)Cc3cccc(S(=O)(=O)O)c3)C=C2)c2ccc(O)cc2S(=O)(=O)[O-])cc1`: the AC50 is 11.5 µM (active). Regarding `CCCCC(CC)COP(=O)(O)OCC(CC)CCCC` (stereo not given), the AC50 is 8.04 µM (active).

Consider `CNC(=S)NC`, for which the molecule was called inactive.

Another assay deals with Nuclear receptor subfamily 1 group I member 2 (Homo sapiens) (UniProt O75469). The experiment in a line: NVS_NR_hPXR: NovaScreen (NVS) Nuclear Receptor Binding Assay for human Pregnane X Receptor (PXR) (AID 2283365).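 Further: a drop in FRET signal versus DMSO baseline means the compound binds.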 The method in brief:
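Cell-free TR-FRET binding assay with extracted human PXR protein, read 2 h after dosing. Primary screen run in duplicate at 25 uM, actives followed in concentration series; loss of signal fitted against DMSO baseline.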
With `O=C(OCCOCCOCCOC(=O)c1ccccc1)c1ccccc1`, the molecule was called inactive. With `CC(Cc1ccc(O)c(O)c1)C(C)Cc1ccc(O)c(O)c1` (stereo not given), the AC50 is 5.16 µM (active). Regarding `CCN(Cc1cccc(S(=O)(=O)O)c1)c1ccc(C(=C2C=CC(=[N+](CC)Cc3cccc(S(=O)(=O)O)c3)C=C2)c2ccc(O)cc2S(=O)(=O)[O-])cc1`, the AC50 was 2.41 µM (active). The same measure, in the same setting: with `CC(CCl)OP(=O)(OC(C)CCl)OC(C)CCl` (stereo not given) the figure was 4.35 µM (active). As for `CCCCC(CC)COP(=O)(O)OCC(CC)CCCC` (stereo not given), the molecule was classed as inactive.

Take `CNC(=S)NC`: the outcome was inactive. Same read-out and setting: with `O=S(=O)(O)c1ccc2ccccc2c1` the entry was “inactive”.

Turning to `Cc1ccc(S(=O)(=O)NCl)cc1`, the outcome was inactive. On the same count and under the same terms, to `CCCCCCOC(=O)c1ccccc1O` belongs “inactive”. On the same count and under the same terms, with `COC(=O)C1CCC(C(=O)OC)CC1` (stereo not given) the entry was “inactive”.

In a further assay the test system is guinea pig Dopamine Transporter (DAT), gene 100714898. Description: NVS_TR_gDAT: NovaScreen (NVS) Transporter Assay for guinea pig Dopamine Transporter (DAT) (AID 2283369).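 Further: active compounds lower bound radioligand signal relative to DMSO.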 The method in brief:
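Guinea pig striatal membranes, cell-free radioligand binding with filter-based scintillation counting, read 2 h after dosing. Loss of signal versus DMSO baseline; single-concentration primary (25 uM) then concentration-response up to 50 uM.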
For the molecule `CCCCCCCCCCCCCCCC[N+](C)(C)Cc1ccccc1`, the AC50 is 17.3 µM (active). In the case of `Nc1ccc(Oc2cccc(Oc3ccc(N)cc3)c2)cc1`, the AC50 is 3.46 µM (active). Turning to `CCN(CC)c1ccc2c(C)cc(=O)oc2c1`, the AC50 was 13.6 µM (active). With `Oc1ccc(Nc2ccccc2)cc1`, the AC50 is 12.1 µM (active).

Another assay concerns the target Peroxisome proliferator-activated receptor gamma (Homo sapiens) (UniProt P37231). The experiment in a line: NVS_NR_hPPARg: NovaScreen (NVS) Nuclear Receptor Binding Assay for human Peroxisome Proliferator-activated Receptor gamma (PPARg) (AID 2283370). Summed up:
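Cell-free fluorescence polarization binding to human PPARg protein, read 2 h after dosing. Primary screen in duplicate at 25 uM, actives followed in concentration series; loss of signal relative to DMSO scored.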
Take `CC(Cc1ccc(O)c(O)c1)C(C)Cc1ccc(O)c(O)c1` (stereo not given): the AC50 is 4.91 µM (active). For the molecule `CCN(Cc1cccc(S(=O)(=O)O)c1)c1ccc(C(=C2C=CC(=[N+](CC)Cc3cccc(S(=O)(=O)O)c3)C=C2)c2ccc(O)cc2S(=O)(=O)[O-])cc1`, the AC50 is 8.78 µM (active).

As for `CC(CCl)OP(=O)(OC(C)CCl)OC(C)CCl` (stereo not given), the call was inactive. As to `CCCCC(CC)COP(=O)(O)OCC(CC)CCCC` (stereo not given), the outcome was inactive.

What is called AC50 is the concentration at which the activity in the assay is half-maximal.
